Mtb betalactam: beta-lactam sensitization of Mtb H37Rv, H37Rv | M. tuberculosis H37Rv growth with meropenem, percent inhibition | inhibition, % at 25 µM | 330,000 tested, 0.27% active | AID 434955, 2010; call rule not given here;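 further: growth measured after seven days incubation then overnight dye step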
RecA intein inh: Mtb RecA intein splicing inhibitors, primary screen, biochemical, fluorescence, HTS; 290,000 tested, 0.75% active; Protein RecA (Mycobacterium tuberculosis (strain ATCC 25618 / H37Rv)), P9WHJ3; inhibition, % (no concentration beside the values); cell-free RecA intein splicing; in the data active means inhibition above about 30%
GDH-TPI counter-1: GDH-TPI coupling enzyme inhibitors, primary screen, artefact control for M. tuberculosis FBA inhibitor project, biochemical, absorbance, full deck. GDH-TPI coupled enzyme counterscreen, NADH absorbance. inhibition, % at 4.8 µM. 360,000 tested, 1.2% active; in the data active means inhibition above about 30%
Rv3671c protease: Rv3671c serine protease inhibitors, primary screen, biochemical, fluorescence polarization, M. tuberculosis H37Rv; inhibition, % at 5.96 µM; 320,000 tested, 0.048% active; in the data active means inhibition above about 38%;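 further: extracellular domain of Rv3671c used as enzyme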
Mtb FBA inh: Mtb FBA enzyme inhibitors, primary screen, biochemical, fluorescence, strain H37Rv; Fructose-bisphosphate aldolase (Mycobacterium tuberculosis (strain ATCC 25618 / H37Rv)), …; purified M. tuberculosis FBA, fluorescence read-out; inhibition, % at 1 µM; 360,000 tested, 2.3% active; AID 588726, 2011
UGM FP inh: M. tuberculosis UGM enzyme inhibitors, primary screen, biochemical, fluorescence polarization, single point. UDP-galactopyranose mutase (Mycobacterium tuberculosis (strain ATCC 25618 / H37Rv)), …. purified UGM, fluorescence polarization probe displacement. inhibition, % at 10 µM. 320,000 tested, 0.06% active; in the data active means inhibition above about 10%, passing the limit was not always enough
Target sequence (P9WIQ1 whole entry, looked up): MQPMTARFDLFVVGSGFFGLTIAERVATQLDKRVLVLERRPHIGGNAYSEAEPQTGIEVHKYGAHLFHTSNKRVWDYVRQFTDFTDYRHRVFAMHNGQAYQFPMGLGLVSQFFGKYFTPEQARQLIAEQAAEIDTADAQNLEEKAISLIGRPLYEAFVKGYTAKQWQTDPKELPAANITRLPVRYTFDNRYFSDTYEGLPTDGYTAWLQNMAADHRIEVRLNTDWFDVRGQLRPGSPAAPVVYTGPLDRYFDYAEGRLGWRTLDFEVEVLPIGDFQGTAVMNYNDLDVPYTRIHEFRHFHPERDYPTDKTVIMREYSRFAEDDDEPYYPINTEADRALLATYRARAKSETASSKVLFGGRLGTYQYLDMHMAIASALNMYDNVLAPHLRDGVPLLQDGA
Mtb FBA confirm: M. tuberculosis aldolase blockers, biochemical, fluorescence, strain H37Rv, confirmation; shares compounds with Mtb FBA inh; inhibition, % at 1 µM; 5,600 tested, 78% active; purified M. tuberculosis FBA, fluorescence read-out
GDH-TPI counter-2: GDH-TPI coupling enzyme inhibitors, artefact control for M. tuberculosis FBA inhibitor project, biochemical, fluorescence, high throughput; shares compounds with Mtb FBA inh; GDH-TPI coupled enzyme counterscreen; inhibition, % at 1 µM; 5,600 tested, 81% active; AID 652141, 2013; in the data active means inhibition above about 10%
GDH-TPI dose: GDH-TPI coupling enzyme inhibitors, dose response, artefact control for M. tuberculosis FBA inhibitor project, biochemical, fluorescence, IC50; shares compounds with Mtb FBA inh; GDH-TPI coupled enzyme assay, artifact counterscreen; IC50, µM; 170 tested, 79% active; call rule not given here
Each line names hits and unclear results; the compound was inactive in the other large screens (follow-up assays come after a bar, where shown); ! = repeats disagree. This is a sample that favours compounds with a hit; in the whole collection about 4% have one here. Unless noted, no stated cut-off is given here; in the data, active means inhibition above about 27%; inactive means the rest.

CC(=O)N1CCN(C(=O)CNC(=O)c2ccc(Br)o2)CC1	none
COc1cccc2sc(Nc3nnc(-c4ccc(F)cc4)o3)nc12	GDH-TPI counter-1 40, Mtb FBA inh 49 | Mtb FBA confirm active | GDH-TPI counter-2 active
CCOc1ccc(NC(=S)N2CCN(S(=O)(=O)c3ccc(C)cc3)CC2)cc1	none
O=C(O)c1cc(NS(=O)(=O)c2cccc3ccccc23)ccc1O	none (no result: Mtb betalactam, GDH-TPI counter-1)
Cc1ccc2c(c1)N(C(=O)CCC(=O)O)CCO2	none
CC1CCN(c2oc(-c3ccccc3Cl)nc2C#N)CC1	none
O=[N+]([O-])c1ccc(C[n+]2c(-c3ccccc3)cc(-c3ccccc3)cc2-c2ccccc2)cc1	Mtb FBA inh 67 | Mtb FBA confirm active | GDH-TPI counter-2 active
COCCCNC(=O)c1cn(CCOC)c(=O)c2c1c1ccccc1n2C	Mtb FBA inh 37 | Mtb FBA confirm 90 | GDH-TPI counter-2 96
O=C(NCCCN1CCN(c2ccccc2F)CC1)C1CCCN(S(=O)(=O)c2cnc[nH]2)C1 (configuration not stated)	none (no result: UGM FP inh)
COC(=O)c1cc(-c2ccc(Br)cc2)c2c(=O)[nH]c(=O)n(C)c2n1	none
c1ccc(NCc2cccnc2)cc1	none (no result: RecA intein inh)
CC(C)Cc1nc(C#N)c(N2CCC(C(N)=O)CC2)o1	none
CCN(C(=O)COc1ccc2ccc(=O)oc2c1)C1CCCCC1	Mtb FBA inh 35 (no result: RecA intein inh) | Mtb FBA confirm 72 | GDH-TPI counter-2 51
COc1ccc(S(=O)(=O)N2CCC(NC(=O)Nc3ccc(C)cc3)CC2)cc1	none
CCCC(NC(=O)Cc1c(C)c2c(cc(C)c3c(C)coc32)oc1=O)C(=O)O (configuration not stated)	Mtb FBA inh 55.1 | Mtb FBA confirm inactive | GDH-TPI counter-2 inactive
O=c1cc(-c2ccccc2)nc2cc(-c3ccc(F)cc3)[nH]n12	Mtb FBA inh 44.4 | Mtb FBA confirm inactive | GDH-TPI counter-2 inactive
COc1ccc(NC(=O)C2(C)Cc3c(-c4ccc(N(C)C)cc4)ccnc3O2)cc1OC (configuration not stated)	Mtb FBA inh 29.5 (no result: Mtb betalactam, RecA intein inh, Rv3671c protease, UGM FP inh) | Mtb FBA confirm inactive | GDH-TPI counter-2 inactive | GDH-TPI dose 1.2
CCOc1cc(-c2nc3c(C)cccn3c2NCC2CCCO2)ccc1O (configuration not stated)	Mtb FBA inh 84 | Mtb FBA confirm 131 | GDH-TPI counter-2 108
Cc1[nH]nc2c1C(c1ccc(F)cc1)C(C#N)=C(N)O2 (configuration not stated)	none (no result: RecA intein inh)
CC(C)(O)c1cc2ccc(C#Cc3ccsc3)cc2c(=O)o1	Mtb FBA inh 50 (no result: RecA intein inh) | Mtb FBA confirm 32 | GDH-TPI counter-2 31
Cc1oc2cc3oc(=O)c(CCC(=O)NC4CC4)c(C)c3cc2c1C	none
COc1cccc(-c2c(-c3cc(OC)cc(OC)c3)n(C)c3ccc(-c4ccc5cc[nH]c5c4)cc23)c1	GDH-TPI counter-1 33, Mtb FBA inh 34 (no result: RecA intein inh) | Mtb FBA confirm 58 | GDH-TPI counter-2 43
COc1ccc2c(c1OC)C(=O)OC2Nc1nc(-c2ccc(-c3ccccc3)cc2)cs1 (configuration not stated)	Mtb FBA inh 33.9 | Mtb FBA confirm inactive | GDH-TPI counter-2 inactive | GDH-TPI dose 9.52
Cc1cc2oc(=O)cc(CN3CCOCC3)c2cc1C(C)C	none (no result: RecA intein inh)
Clc1ccccc1-c1nnc2sc(-c3ccc4c(c3)OCO4)nn12	Mtb FBA inh 28 (no result: Mtb betalactam) | Mtb FBA confirm active | GDH-TPI counter-2 active
NN=C1c2ccccc2-c2ccc(N)cc21	none (no result: Mtb betalactam, RecA intein inh, Rv3671c protease, UGM FP inh)
CCCCc1cc(=O)oc2cc(C)cc(OC(C)C(=O)NCC3CCC(C(=O)O)CC3)c12 (configuration not stated)	Mtb FBA inh 79 (no result: RecA intein inh) | Mtb FBA confirm inactive | GDH-TPI counter-2 inactive
CCCC1=C(C(=O)OCC)C(c2ccco2)C(C#N)=C(N)O1 (configuration not stated)	Mtb FBA inh 57.5 | Mtb FBA confirm 98.5 | GDH-TPI counter-2 67.8
CCCC(=O)Nc1ccc2oc(-c3ccncc3)nc2c1	none
CC1CCN(c2oc(-c3ccc(F)cc3)nc2C#N)CC1	Mtb FBA inh 97 | Mtb FBA confirm inactive | GDH-TPI counter-2 inactive
O=c1c2c(nc3cc(-c4ccc(F)cc4)[nH]n13)CCC2	Mtb FBA inh 38.0 | Mtb FBA confirm 118.9 | GDH-TPI counter-2 81.5
Cc1c(-c2ccccc2)n(O)c(-c2ccc(N(C)C)cc2)[n+]1[O-]	Mtb FBA inh 57 (no result: Mtb betalactam, RecA intein inh, Rv3671c protease, UGM FP inh) | Mtb FBA confirm 126 | GDH-TPI counter-2 109
CN(C(=O)COc1ccc2ccc(=O)oc2c1)C1CCS(=O)(=O)C1 (configuration not stated)	Mtb FBA inh 38 | Mtb FBA confirm 190 | GDH-TPI counter-2 147
CN(CCO)C(=O)C1CCN(c2ncc(C(F)(F)F)cc2Cl)CC1	Mtb FBA inh 41 | Mtb FBA confirm 79 | GDH-TPI counter-2 63
O=C(NCc1cccnc1)c1ccc(NS(=O)(=O)c2ccc(F)cc2)cc1	none
CC(NC(=O)c1ccccc1Cl)C(=O)N1CCN(Cc2ccc3c(c2)OCO3)CC1 (configuration not stated)	none (no result: RecA intein inh, UGM FP inh)
COc1ccc(CNC(=O)C2(C)Cc3c(-c4ccc(N(C)C)cc4)ccnc3O2)cc1OC (configuration not stated)	Mtb FBA inh 54.6 (no result: Mtb betalactam, RecA intein inh, Rv3671c protease, UGM FP inh) | Mtb FBA confirm 73.0 | GDH-TPI counter-2 49.9
COc1cccc(C(=O)Nc2ccc(-c3nnc(-c4ccco4)o3)cc2)c1	none
O=C(Cc1cccs1)Nc1cccc(-c2nc3cc4ccccc4cc3[nH]2)c1	Mtb FBA inh 56 | Mtb FBA confirm inactive | GDH-TPI counter-2 inactive
Cc1cc(C)n2cc(CSc3ncn[nH]3)nc2n1	Mtb FBA inh 94.8 | Mtb FBA confirm inactive | GDH-TPI counter-2 inactive
Cc1cc(=O)oc2cc(OCC(=O)OC(C)C(=O)Nc3ccc(S(N)(=O)=O)cc3)ccc12 (configuration not stated)	Mtb FBA inh 33 (no result: RecA intein inh) | Mtb FBA confirm 82 | GDH-TPI counter-2 66
O=C(Nc1ccccc1)/C(=C/c1ccc(F)cc1)NC(=O)c1ccco1	none (no result: RecA intein inh)
Cc1nc2sc(-c3ccccc3)cc2c(=O)n1-n1cccc1	none
O=C(CCNS(=O)(=O)c1ccccc1C(F)(F)F)NNC(=O)c1csc(N2CCOCC2)n1	none
CCCc1cc(=O)n2[nH]c(C)c(-c3ccccc3OC)c2n1	none (no result: Mtb betalactam, RecA intein inh, Rv3671c protease, UGM FP inh)
COc1ccc(-c2cc(C(F)(F)F)n3nc(C(=O)N4CCCC4)cc3n2)cc1	none
CCN1CCCc2cc(CN(CCN3CCOCC3)C(=S)Nc3cccc(C)c3)ccc21	UGM FP inh inconclusive
O=C(N/N=C\C=C\c1ccco1)c1cc(-c2ccc3ccccc3c2)n[nH]1	none
CCN1CCN(c2oc(-c3ccc(OC)cc3)nc2C#N)CC1	Mtb FBA inh 32 | Mtb FBA confirm 143 | GDH-TPI counter-2 119

Screening results as filed in PubChem.
